In PubChem BioAssay (NCATS):
Records with an inconclusive call do not appear. Calls of active or inactive are those of the source. Calls come from the whole dose curve; as a rule, active = well fitted inhibition curve with a large enough effect; inconclusive = small, poorly fitted or top-dose-only effect; inactive = flat fitted curve, though single readings scatter.

test system: CRL-7250; test: Cytotoxic Profiling of Annotated Libraries Using Quantitative High-Throughput Screening (AID 1296008); settings: Five cell lines viability, CellTiter-Glo ATP luminescence, 48-72 h; max response: stronger effect = lower value; note: nearly all actives have a fitted effect of over 60% in size
Procedure, shortened: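 Compounds were pin-transferred onto cells and incubated 48 or 72 hr at 37 degree Celsius, 95% humidity. CellTiter-Glo was added, plates sat 10 min at room temperature, then ATP-coupled luminescence was imaged as the viability read-out.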
% is set by controls: 0 for no effect and ±100 for the full control effect; potency is the fitted concentration of half-maximal effect.

Compound	max response	outcome	Potency
COc1ccc(C2(O)c3ccccc3NC(=O)C2O)cc1 (stereo unspecified)	0.154% (inactive)	–	–
CC(C)CCC1(O)C(=O)C(C)(C)C(O[C@@H]2O[C@H](CO)[C@@H](O)[C@H](O)[C@H]2O)C(C)(C)C1O (stereo partly specified)	0.265% (inactive)	–	–
O=C(Nc1ccn[nH]1)c1c(F)cccc1F	–	inactive	–
Nc1nc2c(c(=O)[nH]1)C[C@@H](CCc1ccc(C(=O)N[C@@H](CCC(=O)O)C(=O)O)cc1)CN2	–	–	0.116 µM (active)
COc1cccc(Nc2ncnn3ccc(CN4CC[C@@H](N)[C@H](O)C4)c23)c1	–	–	8.2 µM (active)
CC(=O)N[C@@H](C(=O)O[C@H]1CCC(C)(C)[C@@H]2CCC3=C(COC3=O)[C@@]12C)C(C)C	-2.03% (inactive)	–	–
O=C(Nc1nc2ccccc2n1CCc1ccccc1)c1ccccc1	1.35% (inactive)	–	–
COc1ccc(CNC(=O)c2sc3nc(C)cc(C)c3c2N)cc1	-0.266% (inactive)	–	–
Cc1cc2c(c(=O)[nH]1)OC(C(O)CC(C)C)O2 (stereo unspecified)	-20.7% (inactive)	–	–
CC1(O)CCCC2(C)C1CCC13CC(CO)C(CCC12)C3 (stereo unspecified)	-2.17% (inactive)	–	–
Cc1ccc(NC(=O)c2ccc(CN3CC[C@H](N(C)C)C3)c(C(F)(F)F)c2)cc1Nc1nccc(-c2cncnc2)n1	-22.1% (inactive)	–	–
CC1OC2OC(=O)C3(C)CC4=C(CO)C5=C(CC(=O)C4(C)C(C1=O)C23)C(C)(C)OC(=O)C5 (stereo unspecified)	-28.4% (inactive)	–	–
CC(C)=CCC/C(C)=C/CC/C(C)=C/COC1OC(COC2OCC(OC3OCC(O)C(O)C3O)C(O)C2O)C(O)C(OC2OC(C)C(OC3OC(C)C(OC4OCC(OC5OC(C)C(O)C(O)C5O)C(O)C4O)C(O)C3O)C(O)C2O)C1O (stereo unspecified)	1.98% (inactive)	–	–
CN(C)C1CCN(C(=O)c2ccc(NC(=O)Nc3ccc(-c4nc(N5CCOCC5)nc(N5CCOCC5)n4)cc3)cc2)CC1	–	–	0.0164 µM (active)
Cn1ncnc1COc1nn2c(-c3cc(F)ccc3F)nnc2cc1C(C)(C)C	-15.8% (inactive)	–	–
CC/C=C\[C@H](O)[C@H](O)C1=C(C)C(=O)[C@]2(O1)C(=O)N[C@@](OC)(C(=O)c1ccccc1)[C@@H]2O	-16% (inactive)	–	–

Compound	max response	outcome	Potency
C=CC1C(OC2OC(CO)C(O)C(O)C2O)OC=C(C(=O)OC)C1CC1CC(=O)CC(CCc2ccc(O)cc2)O1 (stereo unspecified)	3.27% (inactive)	–	–
C/C=C/C=C/C(=O)N1CC[C@]23c4ccccc4N[C@H]4N(C)c5cccc6c5[C@@]42CCN([C@H]6C2OC2(C)C)[C@H]13 (stereo partly specified)	-2.8% (inactive)	–	–
C=C1CC2C(C)(CCC(=O)O)C(C(C)(C)O)CCC2(C)C2C(=O)OC(C)(C(=O)OC)C(=O)C12C (stereo unspecified)	-2.01% (inactive)	–	–
COc1ccc(-n2[nH]c(=O)c3[nH]c4cc(Cl)ccc4c(=O)c3c2=O)c(C)c1	1.23% (inactive)	–	–
C=C1CCC[C@]2(C)CC[C@@H](C(=C)C(=O)O)[C@H](O)[C@@H]12	-0.497% (inactive)	–	–
O=C(NCC(O)CO)c1ccncc1Nc1ccc(I)cc1F (stereo unspecified)	–	–	6.51 µM (active)
Cc1cc(=O)oc2c(C=O)c(O)ccc12	0.427% (inactive)	–	–
CCc1cc(CN2CC(C(=O)O)C2)sc1-c1noc(-c2ccc(Oc3ccccc3)cc2)n1	-28.8% (inactive)	–	–
COc1cc2c(NC3CCN(CC4CCCCC4)CC3)nc(N3CCCN(C(C)C)CC3)nc2cc1OCCCN1CCCCC1	–	–	4.61 µM (active)
COc1cc2ncnc(N3CCC(Oc4cnc5ccccc5n4)C3)c2cc1OC (stereo unspecified)	–	–	6.51 µM (active)
C=C1OC2CC(C(=O)O)C=CC2NC1=O (stereo unspecified)	-1.3% (inactive)	–	–
C[C@H]1Oc2cc(cnc2N)-c2c(nn(C)c2C#N)CN(C)C(=O)c2ccc(F)cc21	–	–	0.0366 µM (active)
CCCCOC(=O)NC(=O)C1c2ccccc2Oc2ccccc21	-2.73% (inactive)	–	–
CC1(C)CC[C@]2(C(=O)O)[C@H](O)C[C@]3(C)C(=CCC4[C@@]5(C)CC[C@H](O[C@@H]6O[C@H](CO[C@@H]7OC[C@H](O)[C@H](O)[C@H]7O[C@@H]7OC[C@@H](O)[C@H](O)[C@H]7O)[C@@H](O)[C@H](O)[C@H]6O[C@@H]6O[C@H](CO)[C@@H](O)[C@H](O)[C@H]6O)C(C)(C)C5CC[C@]43C)[C@@H]2C1 (stereo partly specified)	-10.1% (inactive)	–	–
C1CCC[C@H]2CCCN3CC[C@@H](CCCCCC[C@@H]4CCCN5CC[C@@H](CC1)O[C@@H]45)O[C@@H]23	0.135% (inactive)	–	–
